Results on nine molecules are retold here after PMC5540273 (PLoS ONE, 2017).

Some test systems named below: MELK; MERTK; MET; MKK7; MKNK1; MKNK2.
Common to all, as to conditions: concentration: 1 μM, replicates: in singlicate; n = 1
In another assay the test system is T1, MEK5.
T1 construct: gene MAP2K5

The next assay concerns T2, MEK6.
T2 construct: gene MAP2K6

The next assay has as its system T3, MINK.
T3 construct: gene MINK1

The next assay deals with T4, MLCK.
T4 construct: gene MYLK3

The structures appear in SMILES notation.
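Further: KINOMEscan kinase panel screen.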

On to `N#CC1(c2cccc(C(=O)Nc3cccc(Oc4ccc5nc(NC(=O)C6CC6)sc5n4)c3)c2)CC1`, for which the “%Inh” value in the assay on MEK5 was determined as 99.1%; with MEK6, 18%; in the assay with MELK it was 1%; in the assay on MERTK, 80%; in the assay with MET, 2%; in the assay on MINK, 54%. Besides, the “%Inh” value in the assay on MKK7 turned out to be 0%; with MKNK1 it was 40%; in the assay with MKNK2, 0%; with MLCK, 36%.

For the molecule `COc1cccc(NC(=O)NCCNc2ccnc(Nc3ccc(F)cc3)n2)c1` [GSK1379879], the “%Inh” value in the assay with MEK5 is recorded as 40%; in the assay on MEK6, 0%; in the assay with MELK, 0%; in the assay with MERTK it was 0%; with MET it was 0%; in the assay with MINK, 2%. Besides, the “%Inh” value with MKK7 was 30%; with MKNK1, 12%; in the assay on MKNK2 it was 7%; in the assay with MLCK, 0%.

With `NCCC(NC(=O)c1cc(Br)c(-c2ccnc3[nH]ccc23)s1)c1ccccc1.O=C(O)C(F)(F)F.O=C(O)C(F)(F)F` (stereo not drawn) [GSK1307810], the “%Inh” value in the assay on MEK5 stood at 18%; in the assay with MEK6, 8%; with MELK it was 74%; in the assay on MERTK it was 25%; in the assay on MET it was 24%; in the assay with MINK it was 55%. For the same molecule, the “%Inh” value with MKK7 worked out at 18%; with MKNK1 it was 32%; with MKNK2, 93.9%; in the assay on MLCK, 85%.

On to `CC(=O)Nc1cn2nc(Oc3cccc(NC(=O)c4cccc(C(F)(F)F)c4)c3)ccc2n1`, for which the “%Inh” value is recorded as 93.3% in the assay on MEK5; 5% with MEK6; 20% with MELK; 73% with MERTK; 16% in the assay on MET; 22% with MINK. The “%Inh” value with MKK7, in the assay on MKNK1, in the assay on MKNK2 and with MLCK was 0% in each case.

With `CCn1cnc2c(NCc3ccccc3)ncnc21` [SKF-96418], the “%Inh” value was 38% with MEK5; 9% in the assay on MEK6; 0% in the assay with MELK; 0% in the assay with MERTK; 0% in the assay with MET; 12% in the assay with MINK. Moreover, the “%Inh” value in the assay with MKK7 is recorded as 17%; in the assay with MKNK1, 0%; with MKNK2 it was 0%; with MLCK, 0%.

`CN(c1ccc(NC(=O)N2CCN(CCCN3CCOCC3)CC2)cc1)c1ccnc(Nc2ccc(CS(C)(=O)=O)cc2)n1.Cl` [GW830899]: the “%Inh” value is 80% with MEK5; 0% in the assay with MEK6; 0% in the assay with MELK; 0% in the assay with MERTK; 67% with MET; 0% in the assay with MINK. Moreover, the “%Inh” value in the assay with MKK7 was found to be 0%; in the assay with MKNK1 it was 33%; in the assay on MKNK2, 0%; in the assay with MLCK, 0%.

Take `CN(C)CCNS(=O)(=O)c1ccc(-c2ccnc3[nH]ccc23)cc1` [GSK977620]: the “%Inh” value in the assay with MEK5 was found to be 71%; with MEK6 it was 100%; in the assay with MELK, 92.6%; in the assay on MERTK, 72%; with MET, 0%; in the assay on MINK, 4%. In addition, the “%Inh” value in the assay with MKK7 amounted to 6%; in the assay on MKNK1, 0%; in the assay on MKNK2 it was 77%; in the assay with MLCK, 18%.

Turning to `O=C(Nc1n[nH]c2nc(-c3cccc(O)c3)ccc12)C1CC1` [SB-711805], the “%Inh” value in the assay on MEK5 came to 95.9%; in the assay with MEK6, 0%; in the assay with MELK it was 3%; with MERTK, 47%; in the assay with MET it was 0%; in the assay with MINK it was 51%. In addition, the “%Inh” value came to 0% in the assay with MKK7, 0% in the assay with MKNK1, 26% with MKNK2 and 94.5% in the assay on MLCK.

Regarding `Cc1ccc(NC(=O)c2cccc(N3CCCCC3)c2)cc1-c1ccc(C(=O)NCC2CC2)cc1` [GSK1917008], the “%Inh” value in the assay on MEK5 turned out to be 20%; in the assay on MEK6 it was 35%; in the assay with MELK it was 0%; in the assay with MERTK, 18%; in the assay on MET it was 0%; in the assay with MINK, 0%. Besides, the “%Inh” value was determined as 0% with MKK7, 10% with MKNK1, 18% in the assay on MKNK2 and 0% with MLCK.
